These results are taken from PubChem BioAssay (NCATS).

Values joined by “and” are separate entries in the source; they are usually repeats but may differ in a detail not shown here. Identical values can stand only once. Records with an inconclusive call do not appear. The source holds several records for some structures; these can differ, active in one and inactive in another. Unmarked numbers belong to inactive results. Active and inactive are the calls of the source. Calls come from the whole dose curve; as a rule, active = well fitted inhibition curve with a large enough effect; inconclusive = small, poorly fitted or top-dose-only effect; inactive = flat fitted curve, though single readings scatter.

The test system of one assay is CRL-7250. The experiment in a line: Cytotoxic Profiling of Annotated Libraries Using Quantitative High-Throughput Screening (AID 1296008). For max response: % is set by controls: 0 for no effect and ±100 for the full control effect. Note: potency is the fitted concentration of half-maximal effect. To be noted: Five cell lines viability, CellTiter-Glo ATP luminescence, 48-72 h; max response: active compounds read low. An outline of the steps: (§1)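 Cytotoxicity was measured as CellTiter-Glo ATP luminescence, read after 10 min at room temperature. Compound treatment of the cells lasted 48 or 72 hr at 37 degrees Celsius in a qHTS format.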
(In general: Cellular ATP, detected with luciferase, serves as a proxy for viable cell number.)

The subject of a further assay is HEK293. The assay is described as above. To be noted: Five cell lines viability, CellTiter-Glo ATP luminescence, 48-72 h; max response: active compounds read low. An outline of the steps:
as §1

Assay [1] concerns HaCat. The description is as above. To be noted: Five cell lines viability, CellTiter-Glo ATP luminescence, 48-72 h; max response: active compounds read low. The gist of the method:
as §1

Another assay relates to KB-3-1. The description is as above. To be noted: Five cell lines viability, CellTiter-Glo ATP luminescence, 48-72 h; max response: active compounds read low. An outline of the steps:
as §1

In assay [2] the test system is NIH3T3. Described as above. Particulars: Five cell lines viability, CellTiter-Glo ATP luminescence, 48-72 h; max response: active compounds read low. The gist of the method: as §1
The test system of assay [3] is HACAT. Briefly: qHTS assay to identify novel small-molecules to repurpose for Merkel cell carcinoma treatment (AID 1296009). Note: potency is the fitted concentration of half-maximal effect. Particulars: MCC and control cell lines, CellTiter-Glo viability, 72 h; series mostly up to 44.8 µM. The gist of the method:
(§2)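 72 hr, 37 degree celsius; NPC 8-pt / MIPE 11-pt dose response; compound pinned in DMSO; CellTiter-Glo, 10 min RT, luminescence; normalized to no-cell and DMSO controls.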

In a further assay the test system is MCC-26. Described as above. Particulars: MCC and control cell lines, CellTiter-Glo viability, 72 h; series mostly up to 46 µM. The gist of the method: as §2
A further assay has as its system MCC-13. Described as above. To be noted: MCC and control cell lines, CellTiter-Glo viability, 72 h; series mostly up to 46 µM. An outline of the steps:
as §2

Another assay has as its system MKL-1. The description is as above. To be noted: MCC and control cell lines, CellTiter-Glo viability, 72 h; series mostly up to 46 µM. An outline of the steps:
as §2

In a further assay the test system is MKL-2. Described as above. Particulars: MCC and control cell lines, CellTiter-Glo viability, 72 h; series mostly up to 46 µM. The gist of the method: as §2
Assay [4] concerns NIH3T3. The description is as above. Particulars: MCC and control cell lines, CellTiter-Glo viability, 72 h; at 44.8 µM (top of the series) unless noted. An outline of the steps: as §2
The next assay relates to UISO. Described as above. Particulars: MCC and control cell lines, CellTiter-Glo viability, 72 h; series mostly up to 46 µM. An outline of the steps:
as §2

The next assay has as its system HEK293T. Described as above. Particulars: MCC and control cell lines, CellTiter-Glo viability, 72 h; at 44.8 µM (top of the series) unless noted. An outline of the steps:
as §2

In another assay the test system is PC49. The experiment in a line: qHTS profiling for inhibitors of Plasmodium falciparum proliferation (AID 504749).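 Note: 0% = DMSO vehicle and full inhibition = artemisinin control.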 Particulars: P. falciparum in erythrocytes, SYBR Green DNA, 72 h; series mostly up to 28.7 µM. An outline of the steps:
(§3)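 Infected RBCs, 0.3% parasitemia/2.5% Hct final; cpd 72 h, 37 C, 5% CO2; lysis buffer with saponin/triton/SYBR Green I, o/n RT dark; FI 485/535; norm. to artemisinin (0.29 uM) and DMSO.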

The next assay has as its system SC27B. The description is as above. To be noted: P. falciparum in erythrocytes, SYBR Green DNA, 72 h; series mostly up to 28.7 µM. An outline of the steps: as §3
A further assay deals with TAB109. The description is as above. Particulars: P. falciparum in erythrocytes, SYBR Green DNA, 72 h; series mostly up to 28.7 µM. The gist of the method:
as §3

For another assay, the system named is TAB113. The description is as above. To be noted: P. falciparum in erythrocytes, SYBR Green DNA, 72 h; series mostly up to 28.7 µM. The gist of the method: as §3
A further assay concerns TAB165. The description is as above. Particulars: P. falciparum in erythrocytes, SYBR Green DNA, 72 h; series mostly up to 28.7 µM. An outline of the steps: as §3
Note: nearly all actives have a fitted effect of over 60% in size.

As to `OCc1ccc(-c2ccc(-c3ccc(CO)s3)o2)s1`, the max response in the assay on CRL-7250 is -8.37%; in the assay with HaCat [1] it was 4.62%; in the assay on KB-3-1, -70.8%; in the assay with NIH3T3 [2], -23.8%. The values for the Potency in the assay on HEK293 and in the assay with KB-3-1 were 0.142 µM (active) and 2.82 µM (active), respectively. Further, in the assay on HaCat [1], the compound was called inactive. Moreover, the Potency entry in the assay on HACAT [3] and with MCC-26 was “inactive” each time.
In the case of `Nc1nc(NCCNc2ncc(-n3ccnc3)c(-c3ccc(Cl)cc3Cl)n2)ccc1[N+](=O)[O-]`, the figures for the Potency with CRL-7250 and in the assay with KB-3-1 were 5.8 µM (active) and 20.6 µM (active), respectively. Also, the max response in the assay with CRL-7250 is -3.28%; in the assay on HEK293, 4.96%; with NIH3T3 [2], 4.08%. Moreover, the compound was classed as inactive in the assay on HaCat [1], with KB-3-1, in the assay with NIH3T3 [2] and with NIH3T3 [4]. Also, the Potency result in the assay with HACAT [3], with MCC-13, with MCC-26, in the assay on MKL-1, in the assay with MKL-2 and in the assay with UISO was “inactive” throughout.
On to `COc1ccc2c(OCc3nnc4ccc(-c5ccccc5)nn34)ccnc2c1`, for which the max response in the assay on CRL-7250 was -1.03%; with KB-3-1, -1.11% and 9.78%; in the assay with NIH3T3 [2], -4.81% and -9.25%. In addition, the result with CRL-7250, in the assay with HEK293, with HaCat [1] and in the assay on HEK293T was inactive. Moreover, the Potency entry in the assay with HACAT [3], in the assay with MCC-13, with MCC-26, with MKL-1, with MKL-2 and in the assay with UISO was “inactive” throughout.
For `CNC(=O)c1ccc(-c2cnc3ncc(Cc4ccc5ncccc5c4)n3n2)cc1F`, the max response in the assay with CRL-7250 is -2.64%; in the assay on HaCat [1], -3.74% and -10.2%; in the assay on KB-3-1, 3.93% and 3.42%; in the assay with NIH3T3 [2], -7.6% and -25.4%. The result with CRL-7250, in the assay on HEK293 and with HEK293T was inactive. The Potency entry in the assay with MCC-13, with MCC-26, in the assay with MKL-1, with MKL-2 and with UISO was “inactive” each time.
Turning to `C[C@]12CC[C@H](O)CC1=CCC1C2CC[C@]2(C)C(n3cnc4ccccc43)=CCC12` (stereo partly drawn), the max response in the assay with CRL-7250 is -7.08%; in the assay with HEK293, -24.7%; in the assay on HaCat [1], 2.2%; in the assay with KB-3-1, 0.714%; with NIH3T3 [2], 3.78% and -16%. Further, the Potency in the assay with HEK293 was 14.6 µM (active). Further, the Potency entry in the assay on MCC-13, with MCC-26, in the assay on MKL-1 and with UISO was “inactive” each time.
For `C=CCn1c(=O)c2cnc(Nc3ccc(N4CCN(C)CC4)cc3)nc2n1-c1cccc(C(C)(C)O)n1`, the max response in the assay with CRL-7250 is -7.63%. Moreover, the Potency in the assay with HEK293 was 235 nM (active) and 920 nM (active); in the assay with HaCat [1], 332 nM (active) and 1.64 µM (active); with KB-3-1, 0.264 µM (active); in the assay on NIH3T3 [2], 469 nM (active) and 1.16 µM (active); in the assay on MCC-13, 6.62 µM (active); in the assay with MCC-26, 4.69 µM (active). In addition, the Potency with MKL-1 was 0.662 µM (active); in the assay on UISO, 3.72 µM (active).
Turning to `CC(=O)c1c(C)c2cnc(Nc3ccc(N4CCNCC4)cn3)nc2n(C2CCCC2)c1=O`, the max response in the assay with CRL-7250 was -3.02%; in the assay with HEK293 it was -2.77%; in the assay on HaCat [1], 1.14%; in the assay with KB-3-1 it was -7.2%; in the assay on NIH3T3 [2] it was 3.53%. Further, the Potency entry with MCC-13 and with MCC-26 was “inactive” in each case.
Turning to `NC1(Cc2ccc(Cl)cc2)CCN(c2ncnc3[nH]ccc23)CC1`, the Potency with CRL-7250 was 13.2 µM (active); with HEK293, 1.66 µM (active) and 6.51 µM (active). In addition, the values for the max response in the assay on HaCat [1], in the assay on KB-3-1 and in the assay with NIH3T3 [2] were -10.8%, -6.56% and 0.262%, respectively. The Potency result in the assay with MCC-13, in the assay on MCC-26 and in the assay on MKL-2 was “inactive” in each case.
In the case of `C[C@H]1C[C@@H]2[C@@H]([C@@H](O)C[C@@]3(C)[C@H]2CC[C@]3(O)C(=O)CO)[C@@]2(C)C=CC(=O)C=C12`, the Potency entry with PC49, with SC27B, in the assay with TAB109, in the assay with TAB113, in the assay with TAB165 and in the assay with MCC-13 was “inactive” in each case. Further, the Potency result with MCC-26, in the assay on MKL-1, in the assay with MKL-2 and with UISO was “inactive” throughout. Besides, the max response was -0.811% in the assay on CRL-7250; -9.41% in the assay on HEK293; -11.8% in the assay on HaCat [1]; -1.28% and 2.95% with KB-3-1. Further, the compound was called inactive in the assay with NIH3T3 [2] and with NIH3T3 [4].
Turning to `CC(NCc1ccc2c(c1)nc(NC(=O)c1ccc(-c3cn[nH]c3)s1)n2CC(C)(C)O)C(C)(C)C` (stereo not drawn), the Potency in the assay on CRL-7250 was 0.296 µM (active); in the assay with HEK293 it was 0.132 µM (active); with HaCat [1], 743 nM (active); in the assay on KB-3-1, 0.209 µM (active); with NIH3T3 [2], 590 nM (active); in the assay with MCC-13, 2.35 µM (active). For the same compound, the Potency in the assay on MCC-26 is 1.48 µM (active); with MKL-1, 0.332 µM (active); in the assay with UISO it was 1.32 µM (active).
Turning to `NC(=O)Nc1cc(-c2cccc(F)c2)sc1C(=O)N[C@H]1CCCNC1`, the Potency was 4.69 µM (active) and 2.06 µM (active) with CRL-7250; 148 nM (active) and 231 nM (active) in the assay on HEK293; 8.33 µM (active) and 1.3 µM (active) with HaCat [1]; 2.09 µM (active) and 1.03 µM (active) in the assay with KB-3-1; 418 nM (active) and 291 nM (active) in the assay with NIH3T3 [2]; 14.8 µM (active) in the assay with MCC-13. For the same compound, the figures for the Potency in the assay with MCC-26, with MKL-1 and in the assay with UISO were 11.8 µM (active), 3.32 µM (active) and 4.18 µM (active), respectively.
`CC(=O)SC[C@@H](C)C(=O)N1CCC[C@H]1C(=O)N[C@@H](Cc1ccccc1)C(=O)O`: the max response is 1.31% in the assay on CRL-7250, 1.63% in the assay with HaCat [1], 2.35% in the assay with KB-3-1 and 0.0761% in the assay with NIH3T3 [2]. In addition, the compound was called inactive in the assay with HEK293 and in the assay with HEK293T. Besides, the Potency entry in the assay on MCC-13, in the assay on MCC-26, in the assay on MKL-1, in the assay with MKL-2 and with UISO was “inactive” in each case.
`CC(=O)OCC(=O)[C@@]1(O)[C@H](C)C[C@H]2[C@@H]3C=C(C)C4=Cc5c(cnn5-c5ccccc5)C[C@]4(C)[C@@H]3[C@@H](O)C[C@@]21C`: the Potency with CRL-7250 is 20.9 µM (active); with HEK293, 13.2 µM (active); in the assay with NIH3T3 [2], 14800 nM (active); in the assay on MKL-2, 7.43 µM (active). Moreover, the max response in the assay with HaCat [1] was -6.31%. Moreover, the call with KB-3-1 was inactive. Further, the Potency entry with MCC-13, in the assay on MCC-26, in the assay with MKL-1 and in the assay with UISO was “inactive” each time.
Regarding `O=C(Nc1ncc(-c2cc(C(F)F)nn2-c2c(Cl)cccc2Cl)s1)C1CC1`, the Potency with CRL-7250 is 1.48 µM (active) and 3.66 µM (active); with HEK293, 1.05 µM (active); with KB-3-1 it was 590 nM (active) and 820 nM (active); with NIH3T3 [2] it was 1.18 µM (active) and 1.46 µM (active). For the same compound, the max response in the assay on HaCat [1] is -7.36% and -20.3%.
